The list is not random: actives were taken first. Their share in the collection is about 10%.
BAZ2B block = inhibitors of human BAZ2B bromodomain; Q9UIF8; AlphaScreen BAZ2B-H3K14Ac peptide displacement; Potency, µM (top dose mostly 114 µM), for the others: top-dose activity change, negative = inhibition, hits mostly inhibitors; 360,000 compounds, 4.4% hits; AID 504333; also: % is scaled to controls: 0 for no effect and ±100 for the full control effect; nearly all actives have a fitted effect of over 60% in size
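In this displacement format the biotinylated H3(5-23) peptide acetylated at Lys14 serves as ligand at 50 nM, with BAZ2B at 50 nM in PBS pH 7.4 containing 0.01% Tween-20. Donor and acceptor beads are 10 ug/mL final.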
G9a inh = G9a (human) methyltransferase inhibition | Q96KQ7 | G9a H3K9 monomethylation, AlphaScreen, 2 h | Potency, µM (highest dose often 102 µM), without a hit: at the highest dose activity, negative = inhibition, hits mostly inhibitors | 350,000 compounds, 8.8% hits | AID 504332; also: % is scaled to controls: 0 for no effect and ±100 for the full control effect; nearly all actives have a fitted effect of over 75% in size
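Using a bead-based AlphaScreen, monomethylated H3K9 product from 2 h room-temperature reactions (G9a 20 nM, peptide 500 nM, SAM 20 uM) was detected with 0.5 ug/mL rabbit anti-H3K9me1 antibody.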
JMJD2A Tudor inh = inhibitors of human JMJD2A Tudor domain. Potency, µM (titrated, usually from 114 µM), for the others: at the highest dose activity change, negative = inhibition, actives largely listed as inhibitors. 390,000 compounds, 4.4% hits. O75164. AlphaScreen JMJD2A-Tudor / H3K4me3 peptide binding; also: % is scaled to controls: 0 for no effect and ±100 for the full control effect; nearly all actives have a fitted effect of over 50% in size
GLS inh = blocks human kidney-isoform glutaminase activity | GLS enzymatic activity, qHTS titration | Potency, µM (series often up to 45.5 µM), for the others: top-dose activity change, negative = inhibition, usual class: inhibitors | 410,000 compounds, 0.21% hits | AID 624170; also: % is scaled to controls: 0 for no effect and ±100 for the full control effect
Target sequence (O94925 whole entry, looked up, canonical isoform): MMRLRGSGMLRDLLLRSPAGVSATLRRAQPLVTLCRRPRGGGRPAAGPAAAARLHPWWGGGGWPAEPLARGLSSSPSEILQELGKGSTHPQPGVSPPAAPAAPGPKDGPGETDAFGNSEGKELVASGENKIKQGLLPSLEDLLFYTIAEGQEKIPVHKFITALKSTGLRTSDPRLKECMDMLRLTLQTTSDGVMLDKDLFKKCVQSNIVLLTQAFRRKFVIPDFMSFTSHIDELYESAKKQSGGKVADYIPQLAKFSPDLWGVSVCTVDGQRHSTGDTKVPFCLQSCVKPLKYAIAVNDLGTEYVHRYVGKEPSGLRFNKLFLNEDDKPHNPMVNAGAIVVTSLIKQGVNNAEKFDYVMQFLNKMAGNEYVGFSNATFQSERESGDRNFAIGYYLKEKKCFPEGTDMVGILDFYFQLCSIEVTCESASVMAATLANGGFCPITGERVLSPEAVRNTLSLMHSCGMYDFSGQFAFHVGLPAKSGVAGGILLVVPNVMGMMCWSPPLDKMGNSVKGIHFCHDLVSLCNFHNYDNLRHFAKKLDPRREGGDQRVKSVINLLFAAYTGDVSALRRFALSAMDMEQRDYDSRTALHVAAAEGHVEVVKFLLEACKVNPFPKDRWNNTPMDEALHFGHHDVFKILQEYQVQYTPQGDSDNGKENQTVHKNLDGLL
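Read-out is an Amplex red fluorescence increase coupled through glutamate oxidase and HRP, measured before and after 30 min room-temperature incubation. hKGA is in 45 mM KH2PO4 (pH 8.2) with 0.02% Tween-20; glutamine added as 1mM solution.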
HP1b chromo inh = inhibitors of HP1-beta chromodomain binding to methylated histone tails. Potency, µM (top dose mostly 114 µM), inactives show at the top dose activity change, negative = inhibition, most hits filed as inhibitors. AlphaScreen HP1-beta / biotin-H3K9me3 peptide binding. 390,000 compounds, 0.56% hits. P83916. AID 540317; also: nearly all actives have a fitted effect of over 70% in size
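Compound inhibition of the preformed complex between 50 nM HP1-beta and 50 nM biotinylated H3K9me3 peptide was read by AlphaScreen. Buffer was PBS pH 7.4 with 0.01% Tween-20. Incubations ran 30 min at room temperature, with 10 ug/mL donor/acceptor beads.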
* hit, by the source's call; ? = inconclusive; nt = no result shown; ! = not active in a repeat; [ ] = dose if it differs, or a comment. Calls follow the shape of the dose curve; as a rule, active = well fitted curve in the direction sought with a large enough effect; inconclusive = small, poorly fitted or top-dose-only effect, or another doubt; inactive = no such curve, though single readings can be large; an effect the other way counts as inactive or inconclusive. Potency is read from the fitted curve at half-maximal effect.

SMILES | BAZ2B block | G9a inh | JMJD2A Tudor inh | GLS inh | HP1b chromo inh
C/C(=N/OC(=O)c1ccc(C)cc1)c1ccc(N2C(=O)C3CCCCC3C2=O)cc1 (centres undefined) | 10% | -27% | 40µM* | 15% | -11%
O=S(=O)(Nc1cc(S(=O)(=O)N2CCCC2)ccc1O)c1ccc(Cl)s1 | -26% | 56µM* | -10% | 23% | 6%
CCN1CCN(C(=O)c2c(C)nn(-c3ccc(F)cc3)c2-n2cccc2)CC1 | -9% | -35%[59 µM] | -6% | -9% | 16%
CCCN(C(=O)COC(=O)c1nc2nc(C)cc(C)n2n1)C1CCS(=O)(=O)C1 (centres undefined) | -5% | 26%[12.7 µM] | 5% | 0% | 42%
CCOC(=O)/C(=C/C=C1\Sc2ccccc2N1CC)C(C)=O | -32% | ? | -33% | 0% | 7%
CCC(Nc1ccc(-c2nc(-c3ccco3)no2)cc1[N+](=O)[O-])c1ccccc1 (centres undefined) | -7% | -30%[59 µM] | -22% | 2% | 44%
C=CCn1c(C)cc(-c2csc(NCC)n2)c1C | 40µM* | 16µM* | 50µM* | ? | ?
Cn1c(=O)c2c(nc(CN3CCN(Cc4ccccc4)CC3)n2Cc2ccccc2)n(C)c1=O | 11% | -11% | nt | nt | nt
Cc1ccc(S(=O)(=O)Nc2ccccc2C(=O)N2CCN(C)CC2)cc1 | -3% | 27% | 2% | 29% | 29%
CN1C2CCC1CC(NC(=O)n1c(=O)[nH]c3ccccc31)C2 (centres undefined) | nt | nt | nt | -3% | nt
CC(=O)Nc1ccc(Nc2nc(-c3sc(NC(C)=O)nc3C)cs2)cc1 | 50µM* | 50µM* | ? | 44% | -13%
COc1ccc(CNS(=O)(=O)c2ccc3c(c2)CC(C)N3C(=O)C2CC2)cc1 (centres undefined) | -6% | -3%[59 µM] | -14% | 1% | 32%
COc1ccc(CN(C)C(=O)Cn2cc(C)c(=O)[nH]c2=O)cc1OC | nt | nt | 79µM* | -3% | 29%
COc1ccc(CN2CCNC(=O)C2CC(=O)N(C)CCC2CCOCC2)cc1OC (centres undefined) | -16% | 71µM* | -23% | 4% | 17%
COc1ccc2c(CC(=O)OCC(=O)Nc3ccc4c(c3)OCO4)coc2c1 | ? | ? | 20µM* | -3% | ?
Cc1c(CN2CCN(CC(C)(C)C)C(CCO)C2)[nH]c2ccccc12 (centres undefined) | -33% | 71µM* | -13% | 14% | -3%
Cc1ccc(S(=O)(=O)N2CCC(=O)N([C@H](COC(=O)Nc3ccccc3)Cc3ccccc3)CC2)cc1 | nt | nt | nt | -3% | nt
Cc1ccc(S(=O)(=O)/N=C/c2c(O)ccc3ccccc23)cc1 | -9% | 4µM* | ? | 22% | -10%
Cc1ccccc1Nc1sc(C(=O)Nc2cccc(Cl)c2)c(N)c1C(N)=O | ? | 79µM* | -18% | 5% | 16%
COC(=O)c1cccnc1-n1c(=O)c2cccnc2n(CC(=O)Nc2cccc(C)c2)c1=O | 5% | 19%[59 µM] | -10% | -8% | 62%
CS(=O)(=O)N1CCC2(CC1)CN(Cc1nccs1)C2 | nt | 10%[12.7 µM] | nt | nt | nt
C/C(=N\NC(=O)c1ccc(Br)o1)c1cc2c(cc1NC(=O)CCC(=O)O)OCO2 | ? | 3.2µM* | -21% | -11% | 39%
C=C(C)COC(=O)C1CC2OC2CC1C(=O)OCC(=C)C (centres undefined) | nt | nt | 6% | -7% | 40%
CCCCOc1ccc(CSC(=N)N)cc1Cl | -2% | 3% | -7% | 20µM* | 9%
O=C(O)c1ccc(/C=C2\SC(=S)N(NC(=O)c3ccccc3)C2=O)cc1 | -20% | ? | -7% | -1% | 30%
SMILES | BAZ2B block | G9a inh | JMJD2A Tudor inh | GLS inh | HP1b chromo inh
CC(C)(C)OC(=O)N1CCC(c2c(C(=O)NCc3cccc(Cl)c3)cnn2-c2ccc(F)cc2)CC1 | -1%[57.1 µM] | -33%[59 µM] | -3% | -2% | 38%
COc1cc(SC)ccc1C(=O)N1CCN(S(=O)(=O)/C=C/c2ccccc2)CC1 | -3% | -9%[59 µM] | -16% | 6% | 12%
COc1ccc(N2CCN(C(=O)c3ccc4nc(N5CCCCC5)sc4c3)CC2)cc1 | 40µM* | 8.9µM* | -25% | 51% | 30%
NC1CCN(c2nc3c(cc2F)c(=O)c(C(=O)O)cn3-c2ccc(F)cc2F)C1 (centres undefined) | nt | -17%[12.7 µM] | 50µM* | 2% | 78%
CCCc1nc2nc(C)c(NS(=O)(=O)c3ccc(C)c(C)c3)c(=O)n2[nH]1 | 0% | 0%[59 µM] | -6% | 25% | 36%
Cc1ccc(NC(=O)N2CCc3c([nH]c4ccccc34)C2c2ccccc2F)c(Cl)c1 (centres undefined) | -37% | ? | -32% | 0% | 14%
CNCCC(Oc1ccccc1C)c1ccccc1 (centres undefined) | nt | 21µM*! | nt | -7% | nt
CCOc1cc(CN2CCCCC2)ccc1OC | 4% | -5%[59 µM] | -14% | 0% | 10%
O=C(O)c1cc(N2C(=O)C=CC2=O)cc(N2C(=O)C=CC2=O)c1 | nt | nt | 2.2µM* | ? | 5.6µM*
Cc1cccc(C(c2c(C)nn(-c3ccccc3)c2N)c2c(C)nn(-c3ccccc3)c2N)c1 | ? | -19%[59 µM] | -35% | 17% | -15%
CCOc1ccc(S(=O)(=O)N(C)c2ccc(OCC(=O)NCc3ccc(C(=O)OC)cc3)cc2)cc1 | 4% | 2% | -13% | 13% | 25%
CCOc1ccc(CCNC(=O)c2oc(=O)c3ccccc3c2-c2ccc(C)cc2)cc1OCC | nt | ? | -23% | 7% | 10%
COc1ccc(OC)c2c1C(=O)C(Cl)=C(Cl)C2=O | 45µM* | nt | 0.89µM* | 4% | 2.2µM*
CCCCN(CCCC)CC(O)c1cc(Cl)cc2c1-c1ccc(Cl)cc1/C2=C/c1ccc(Cl)cc1 (centres undefined) | nt | -48%[2.33 µM] | nt | -16% | nt
CC(=O)Nc1ccc(NC(=O)COC(=O)[C@@H]2CCCN2C(=O)c2cccs2)cc1 | nt | nt | -4% | 1% | 17%
CC1=C(C)Cc2c(OC(=O)c3ccccc3)ccc(OC(=O)c3ccccc3)c2C1 | -2% | -6% | nt | nt | nt
Cc1ccc(NC(=O)CN2CCN(C(=O)c3ccco3)CC2)cc1S(=O)(=O)N(C)C | nt | nt | 6.3µM* | -3% | ?
CN1C(=O)/C(=C\C(=O)c2cccs2)c2ccccc21 | 20µM* | 20µM* | 50µM* | 4% | 45µM*
Cc1cc(-n2c(C)cc(C(=O)COc3ccc(Cl)cc3C(N)=O)c2C)no1 | nt | nt | -13% | -2% | 28%
CCC1Cc2[nH]c(=S)[nH]c(=O)c2C(c2ccc(F)cc2)O1 (centres undefined) | nt | nt | nt | 1% | nt
Cc1ccc(Nc2nc(-c3ccc(O)c(O)c3)cs2)nc1 | 40µM* | 16µM* | 32µM* | ? | ?
Oc1ccc(-c2csc(-c3cccnc3)n2)c(O)c1 | nt | -5% | -24% | -5% | 22%

Assay outcomes (PubChem BioAssay)
